In PubChem BioAssay AID651591 (Broad Institute, 2012):
Entries with a potency or affinity are not part of this list. Active and inactive are the calls of the source.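 The calls were made as follows: active = compounds lowering cell ATP signal whose fitted half-effect dose is at most a set limit; inconclusive = flat fit showing moderate signal loss, or unreliable curve fit; inactive = the rest, including signal increases.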

Experiment: A375 melanoma cell viability loss, dose response, counter-screen for MITF modulator project, CellTiter-Glo luminescence, dry powder, set 9 (AID 651591)
Settings: CellTiter-Glo ATP luminescence, 24 h; series mostly up to 35 µM; activity change, negative = cytotoxicity: at the top concentration

Which “activity change, negative = cytotoxicity” value does the source give for `O=C1C=C(NS(=O)(=O)c2ccc(Br)cc2)C(=O)c2ccccc21` here?
Its value is -3.17% (inactive).

For `NC1=C(NS(=O)(=O)c2ccc(Br)s2)C(=O)c2ccccc2C1=O`, which “activity change, negative = cytotoxicity” value is on record?
The value was 0.175% (inactive).

For `CC(C)N1CCN(C2=C(Nc3ccc(F)cc3F)C(=O)c3ccccc3C2=O)CC1`, which “activity change, negative = cytotoxicity” value is on record?
The value was -13% (inactive).

With `NC1=C(NS(=O)(=O)c2ccc(Br)cc2)C(=O)c2ccccc2C1=O` as the compound, how does the “activity change, negative = cytotoxicity” value read?
The value was 1.99% (inactive).

With `NC1=C(NS(=O)(=O)c2ccccc2)C(=O)c2ccccc2C1=O` as the compound, how does the “activity change, negative = cytotoxicity” value read?
The value was -5.18% (inactive).

With `O=C1C=C(NS(=O)(=O)c2cccs2)C(=O)c2ccccc21` as the compound, how does the “activity change, negative = cytotoxicity” value read?
The value was -2.97% (inactive).

For `O=C1C(Nc2ccccc2)=C(c2ccccc2)C(=O)c2ccccc21`, which “activity change, negative = cytotoxicity” value is on record?
Its value is -6.4% (inactive).

With `O=C1C=C(NS(=O)(=O)c2ccccc2)C(=O)c2ccccc21` as the compound, how does the “activity change, negative = cytotoxicity” value read?
Its value is -10.1% (inactive).
